A selection: hits, their analogues and other compounds. The true share with any hit is near 19%.
IL-1B inflam inh: inhibitors of inflammasome signaling (IL-1 beta secretion). THP-1 LPS/ATP IL-1B secretion, AlphaLISA, 16 h; hits give low values. activity change, % at 57.5 µM. actives 4.7% (n = 360,000). AID 743279; in the data active = activity change below about -50%; inconclusive = mostly about -30% to -49%; note: % is set by controls: 0 for no effect and ±100 for the full control effect
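Secreted IL-1B measured by AlphaLISA bead assay after 16 h compound exposure of THP-1 cells; compounds (final up to 57.5 uM) added 1 h before LPS (250 ng/mL) and ATP (1.25 mM) stimulation; lower signal means less secretion.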
TDP1 block: inhibitors of human tyrosyl-DNA phosphodiesterase TDP1; Q9NUW8; actives 0.28% (n = 350,000); Potency, µM (series often up to 130 µM), for the others: top-dose activity change, negative = inhibition, most hits filed as inhibitors; recombinant TDP1, AlphaScreen DNA substrate cleavage; note: potency is the fitted concentration of half-maximal effect; % is set by controls: 0 for no effect and ±100 for the full control effect; nearly all actives have a fitted effect of over 40% in size
Target sequence (Q9NUW8 whole entry, looked up): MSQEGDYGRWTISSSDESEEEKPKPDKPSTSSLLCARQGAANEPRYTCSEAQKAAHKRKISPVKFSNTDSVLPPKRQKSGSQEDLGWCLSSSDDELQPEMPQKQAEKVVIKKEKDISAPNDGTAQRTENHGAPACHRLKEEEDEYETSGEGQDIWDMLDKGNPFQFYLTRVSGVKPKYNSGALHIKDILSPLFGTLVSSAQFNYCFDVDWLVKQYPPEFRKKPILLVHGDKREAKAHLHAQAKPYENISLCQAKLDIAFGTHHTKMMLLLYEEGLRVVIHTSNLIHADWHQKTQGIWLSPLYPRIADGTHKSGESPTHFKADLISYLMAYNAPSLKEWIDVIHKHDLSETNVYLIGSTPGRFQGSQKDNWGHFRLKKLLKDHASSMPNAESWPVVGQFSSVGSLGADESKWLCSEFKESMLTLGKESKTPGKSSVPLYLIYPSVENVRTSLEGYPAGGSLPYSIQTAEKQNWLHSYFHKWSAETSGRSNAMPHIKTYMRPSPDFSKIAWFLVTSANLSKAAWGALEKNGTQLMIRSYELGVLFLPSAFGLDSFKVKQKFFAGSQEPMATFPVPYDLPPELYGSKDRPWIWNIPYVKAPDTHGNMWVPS
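E. coli-derived human Tdp1, 1 nM final. Cpd preinc 15 min RT; substrate 15 nM final, 5 min RT; AS bead mix 10 ug/ml final, 10 min RT. Signal loss = tyrosine-FITC cleavage. No-enzyme wells = max signal.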
DT40 TDP1 no CPT: qHTS for Inhibitors of human tyrosyl-DNA phosphodiesterase 1 (TDP1): qHTS in cells in absence of CPT; actives 15% (n = 420,000); Potency, µM (series often up to 46.2 µM), without a hit: at the highest dose activity change, negative = growth inhibition, usual class: inhibitors; DT40 Tdp1-/- hTDP1 cells, no CPT, ATP luminescence, 48 h; AID 686978, 2013; note: potency is the fitted concentration of half-maximal effect; % is set by controls: 0 for no effect and ±100 for the full control effect; nearly all actives have a fitted effect of over 55% in size
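Growth of hTDP1-complemented DT40 Tdp1-knockout cells is measured by ATP luminescence after at least 48 hr compound exposure at 37 °C, with DMSO substituting for the 20 nM CPT used in the parallel screen.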
TGFb inhibitor: TGF-b pathway inhibition; HepG2 CAGA-GFP TGF-b/SMAD3 reporter, GFP fluorescence, 18 h; TGF-beta stimulated, 500 pg/mL final; Potency, µM (doses to about 46.1 µM), for the others: at the highest dose activity, negative = inhibition, actives largely listed as inhibitors; actives 1.2% (n = 410,000); note: potency is the fitted concentration of half-maximal effect; % is set by controls: 0 for no effect and ±100 for the full control effect; nearly all actives have a fitted effect of over 65% in size
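Inhibition was scored as loss of TGF-beta-induced (500 pg/mL final, 18 hours, 37 degrees C) GFP in HEPG2 cells carrying a CAGA-GFP reporter, in DMEM with 1% FBS. Well GFP was summed per cell; Activity was normalised to unstimulated and stimulated DMSO wells, then concentration-response fitting.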
TDP1 cell CPT: DT40-hTDP1 cell growth loss with CPT; chicken DT40 Tdp1-/-;hTDP1 cells + 20 nM CPT, ATP luminescence, 48 h; Potency, µM (top dose mostly 46.2 µM), for the others: at the highest dose activity change, negative = growth inhibition, usual class: inhibitors; actives 12% (n = 420,000); note: potency is the fitted concentration of half-maximal effect; % is set by controls: 0 for no effect and ±100 for the full control effect; nearly all actives have a fitted effect of over 55% in size
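Chicken DT40 Tdp1-/- cells complemented with human TDP1, 400 cells/well, exposed to compounds plus 20 nM camptothecin for at least 48 h at 37 C; viability read as ATP content by CellTiter-Glo luminescence.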
HepG2 tox: HepG2 cytotoxicity, counter-screen for TGF-b inhibitors | HepG2 CAGA-GFP viability, ATP luminescence, 18 h | actives 0.76% (n = 410,000) | Potency, µM (highest dose often 46.1 µM), for the others: at the top dose activity change, negative = cytotoxicity, most hits filed as cytotoxic; note: potency is the fitted concentration of half-maximal effect
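CellTiter-Glo luminescence gave cytotoxicity after 18 hours at 37 degrees C. The cells were HepG2 CAGA-GFP in 1% FBS DMEM, stimulated with 500 pg/mL TGF-beta after compound addition. %Activity was normalised to no-cell wells (complete cell-killing) and DMSO (no toxicity), and curves were fitted and classified.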
* hit, by the source's call; i = inactive; ? = inconclusive; nt = not tested or not shown; [ ] = remark or other dose. Unless noted, calls come from the whole dose curve; as a rule, active = well fitted curve in the direction sought with a large enough effect; inconclusive = small, poorly fitted or top-dose-only effect, or another doubt; inactive = no such curve, though single readings can be large; an effect the other way counts as inactive or inconclusive.

SMILES	IL-1B inflam inh	TDP1 block	DT40 TDP1 no CPT	TGFb inhibitor	TDP1 cell CPT	HepG2 tox
CC(C)CCNC(=O)CCn1c(=O)c2cccn2c2cccnc21	nt	0%	-16%	1%	8%	-3%
C[C@@H](C(=O)Nc1ccc2ccccc2c1)[C@H]1C[C@]1(C)[C@H](N)c1ccccc1	nt	6%	nt	-20%	nt	-7%
O=C(CCSc1ccc(Br)cc1)c1ccc(O)cc1	-25	nt	4.1µM*	?	3.7µM*	-41%
CCOC(=O)CNC(=O)C1Cc2ccccc2CN1S(=O)(=O)c1cccs1 (stereo not given)	-5	nt	-1%	-7%	0%	3%
CCCOc1c(OC)cccc1C1CC(=O)Nc2cc3c(cc21)OCCO3 (stereo not given)	28	7%	13µM*	?	?	0%
COc1ccccc1-n1cnnc1SCC(=O)N1CCOCC1	30	-1%	5%	2%	-22%	-6%
O=C(Cn1ccc2cc(S(=O)(=O)N3CCCC3)ccc21)NCc1ccc(Cl)cc1	nt	3%	-27%	-19%	?	-29%
C=CCn1cc(C(=O)OC)c(=O)c2cc(S(=O)(=O)N(CC)CC)ccc21	8	3%	-2%	0%	-2%	2%
Cc1ccc(Cc2c(C3CCCCC3)nc3ccc(Cl)cn23)cc1	24	nt	?	?	?	-24%
COc1cc(C)c(NC(=S)Nc2ccc(Cl)c(Cl)c2)cc1OC	-4	6%	?	0%	?	-46%
CSc1ccc(/C=N/Nc2cccc(C(=O)O)c2)cc1	10	1.1µM*	-26%	-1%	3%	-11%
COc1ccccc1N1CCN(C(=O)c2ccc(-c3nc4ccccc4s3)o2)CC1	13	6%	16µM*	?	23µM*	-47%
Cc1ccc(NC(=O)Cn2c(=O)n(Cc3nc(-c4ccccc4)no3)c(=O)c3cc4c(cc32)OCO4)cc1C	nt	-6%	?	-21%	-9%	-1%
CCOC(=O)c1cccc(NC(=O)c2ccc3c(c2)nnn3CC)c1	nt	8%	?	6%	?	-2%
O=C(CN1C(=O)NC2(CCCCC2)C1=O)N1CCN(S(=O)(=O)c2cccc(F)c2)CC1	i	2%	6%	13%	-3%	33%
CCOc1ccccc1-c1nnc2n1N=C(c1cccc(OC)c1)CS2	nt	14%	nt	nt	nt	nt
CC(C)CCn1c(SCc2cccc(F)c2)nc2ccsc2c1=O	nt	-2%	?	?	?	-29%
C=CCOc1ccccc1CN1CCC(CO)(CCOc2ccccc2)CC1	?	3%	18µM*	-18%	?	-41%
COc1ccc(-c2csc(NC(=O)C3=NN(c4ccccc4)C(=O)CC3)n2)cc1	-24	-5%	16µM*	-5%	15µM*	-19%
O=C(c1cccc(C(F)(F)F)c1)C1CCCN(C(=O)CCCn2cncn2)C1 (stereo not given)	0	-3%	-11%	-7%	2%	0%
O=C(NCCOCCO)C(=O)Nc1c2c(nn1-c1ccc(F)cc1)CSC2	nt	8%	1%	-17%	7%	-5%
COCCNC(=O)C1CCN(S(=O)(=O)c2ccc3c(c2)CCCN3C(C)=O)CC1	nt	2%	1%	-11%	8%	-18%
CCOC(=O)c1cc(OC(=O)c2cc(OC)c(OC)c(OC)c2)n(-c2ccccc2)n1	nt	nt	nt	-5%	nt	-6%
CCN(C(=O)C1CCCN(c2ncnc3c2nc2n3CCCCC2)C1)c1cccc(C)c1 (stereo not given)	nt	7%	5.8µM*	?	12µM*	-24%
COc1cc(/C=C2\SC(=S)N(NC(=O)c3ccccc3O)C2=O)ccc1O	23	nt	26µM*	8%	?	-8%
SMILES	IL-1B inflam inh	TDP1 block	DT40 TDP1 no CPT	TGFb inhibitor	TDP1 cell CPT	HepG2 tox
O=[N+]([O-])c1ccc(OCCCCN2CCc3ccccc3C2)cc1	?	nt	?	-10%	-13%	-35%
CCCn1c(=O)c2ccccc2n2c(SCC(=O)c3cc(C)n(CCOC)c3C)nnc12	11	0%	-29%	2%	-4%	1%
O=C(CCCN1C(=O)c2cccc3cccc(c23)C1=O)N1CCN(c2ccccc2O)CC1	-14	8%	15µM*	0%	?	-1%
CCOC(=O)c1ccc(NC(=O)CSc2nc3c(c(=O)n2-c2ccccc2OC)SCC3)cc1	2	3%	12µM*	-22%	?	-29%
CCOc1c(Br)cc(CNc2ccc(N3CCN(C(C)=O)CC3)cc2)cc1OC	?	7%	?	?	16µM*	-5%
COc1ccc(N2CCN(C(=O)c3ccc(-c4nc5ccccc5s4)o3)CC2)cc1	44	4%	12µM*	-1%	16µM*	-16%
COc1ccc(C2/C=C\CN(C(=O)c3ccccc3)CC(=O)N2Cc2cccc(F)c2)cc1 (stereo not given)	0	1%[56.1 µM]	-64%	?	?	-16%
O=C(NCCC(=O)N1CCN(c2cccc(Cl)c2)CC1)c1ccc(Br)cc1	-55*	0%	?	?	?	-12%
O=C(c1n[nH]c(=O)c2ccccc12)N1CCN(S(=O)(=O)c2ccccc2Cl)CC1	-9	3%	?	-8%	?	-16%
O=C(NCCS(=O)(=O)N1CCN(c2ccc(F)cc2)CC1)C(c1ccccc1)c1ccccc1	nt	5%	?	-23%	?	-20%
c1ccc(CNc2nc(N3CCN(Cc4ccccc4)CC3)nc3ccccc23)cc1	nt	nt	16µM*	?	?	28µM*
CCOC(=O)c1cccc(NC(=O)CC(c2cc(OC)c(OC)c(OC)c2)N2Cc3ccccc3C2=O)c1 (stereo not given)	nt	3%	?	0%	?	-19%
COc1ccc(-n2c(=O)c3sc4ccccc4c3n(CC(=O)N3CCCC3)c2=O)cc1	nt	6%	-27%	15%	-15%	10%
Fc1ccc(CN2CCN3CCCC3C2C2CCCCC2)cc1F (stereo not given)	-29	4%	18µM*	11%	23µM*	-12%
